Results filed as inconclusive are left out. Where a call stands in place of a potency, no number is given. Values without a mark were called inactive. Active and inactive are the calls of the source. Calls follow the shape of the full dose curve.
Test: p53 small molecule agonists, cell-based qHTS assay with human liver microsomes: qHTS cell viability counter screen (AID 1963579); also: nearly all actives have a fitted effect of over 45% in size
Conditions: p53RE-bla HCT-116 viability, ATP luminescence, 16 h, HLM; series mostly up to 66 µM
Excerpt: National Center for Advancing Translational Sciences [NCATS]
Division of Preclinical Innovation [DPI]
U.S. Environmental Protection Agency [EPA]
National Institutes of Environmental Health Sciences [NIEHS]
National Toxicology Program [NTP]
U.S. Food and Drug Administration [FDA]
p53, a tumor suppressor protein, is activated following cellular insult, including DNA damage and other cellular stresses. The activation of p53 regulates cell fate by inducing DNA repair, cell cycle arrest, apoptosis, or cellular senescence. The activation of p53, therefore, is a good indicator of DNA damage and other cellular stresses. […] The activation of the reporter gene under culture conditions can be detected by fluorescence intensity. This cell line was used to screen the Tox21 10K compound library in the condition of presence of human liver microsomes and to identify agonists that activate the p53 signaling pathway after in vitro metabolic activation (Ooka et al., Archive of Toxicology 96:1975-1987, 2022).
Tox21 Assay Protocol Summary:
The p53RE-bla cells were dispensed at 4,000cells/3ul/well in 1536-well black-clear bottom plates. After the assay plates were incubated at 37 C, 5% CO2 incubator for 5 hours, 23 nL of compounds dissolved in DMSO, positive controls or DMSO only was transferred to the assay plate. Following compound addition, 3 uL of human liver microsomes (XenoTech, Kansas City, KS) at final concentration of 0.5 mg/mL and 1uL of B-Nicotinamide adenine dinucleotide 2'-phosphate (NADPH) at final concentration of 0.5 mg/mL were transferred to the assay plate. The plates were incubated at 37 C for 16 hours. 1 uL of LiveBLAzer detection mixture was added to each well and the plates were incubated at room temperature in the dark for 2 h. Fluorescence intensity at 460 and 530 nm emission and 405 nm excitation were measured by an Envision plate reader. For cell viability readout that measures cytotoxicity, 4 ul/well of CellTiter-Glo reagent was added into the assay plates using a Flying Reagent Dispenser. After 30 min incubation at room temperature, the luminescence intensity in the plates was measured using a ViewLux plate reader.
Potency is read from the fitted curve at half-maximal effect.

Row | SMILES | Potency | activity change, negative = cytotoxicity
1 | CCCCc1ccc2c(n1)[C@@H](c1ccc(OC)cc1C[C@H](C)C(=O)O)[C@H](C(=O)O)[C@H]2c1ccc2c(c1)OCO2 | inactive | –
2 | CCCCCCCCCC[N+](C)(C)[O-] | inactive | –
3 | C=CCCCCCCCCC=O | inactive | –
4 | CC(COc1ccccc1)NC(C)C(O)c1ccc(O)cc1 (stereo not given) | inactive | –
5 | O=[N+]([O-])c1c(Cl)cc(Cl)cc1Cl | inactive | –
6 | CCN1CCN(c2cc(-c3ccc(F)cc3)c3c(n2)CCCCCC3)CC1 | – | 11.2% [at 13.5 µM]
7 | C[C@]12CCC(=O)C=C1CC[C@@H]1[C@@H]2CC[C@@]2(C)[C@H]1CC[C@]2(O)C(=O)CO | inactive | –
8 | O=C(c1ccccc1)c1ccc(Cl)cc1 | inactive | –
9 | Nc1ccc2cc(S(=O)(=O)O)cc(O)c2c1 | inactive | –
10 | O=C(Nc1cccc2c(=O)cc(-c3nn[nH]n3)oc12)c1ccc(OCCCCc2ccccc2)cc1 | inactive | –
11 | CC(=O)Nc1ccc(C)c(Cl)c1 | inactive | –
12 | c1ccc(CCCc2ccccn2)cc1 | inactive | –
13 | COc1ccc2c(c1)C(=O)N(CCc1ccc(S(=O)(=O)NC(=O)NC3CCCCC3)cc1)C(=O)C2(C)C | inactive | –
14 | CC(C)(O)C(=O)c1ccccc1 | inactive | –
15 | O=c1cc(-c2ccccc2)oc2ccc3ccccc3c12 | inactive | –
16 | CCCCCCCC/C=C\CCCCCCCCOCCO | 53 µM (active) | –
17 | CN[C@@H]1[C@H](O)[C@H](NC)[C@H]2O[C@@]3(O)C(=O)C[C@@H](C)O[C@H]3O[C@@H]2[C@H]1O | inactive | –
18 | CN1CCN(C(c2ccccc2)c2ccccc2)CC1 | inactive | –
19 | Cc1c(C)n(CCN(C)C)c2ccc(C(=O)OCCN(C)C)cc12 | inactive | –
20 | CCCCCCCCOC(C)=O | inactive | –

Row | SMILES | Potency | activity change, negative = cytotoxicity
21 | CC(C)(Sc1cc(C(C)(C)C)c(O)c(C(C)(C)C)c1)Sc1cc(C(C)(C)C)c(O)c(C(C)(C)C)c1 | inactive | –
22 | CC(C)C(=O)OCc1cccc(OC(=O)[C@@H]2N3C(=O)[C@@H](NC(=O)Cc4ccccc4)[C@H]3SC2(C)C)c1 | inactive | –
23 | CC(C)C1OCCN1CCOC(=O)NCCCCCCNC(=O)OCCN1CCOC1C(C)C (stereo not given) | inactive | –
24 | O=C(O)c1cccc(N(Cc2cccnc2)c2ccc(OC(F)F)c(OC(F)F)c2)c1 | inactive | –
25 | BrC(Br)C(Br)Br | inactive | –
26 | COC(=O)CCCCCCCCC(=O)OC | inactive | –
27 | Cc1cc(O)c2c(c1)C(=O)c1cccc(O)c1C2=O | inactive | –
28 | c1ccc(-c2nn[nH]n2)cc1 | inactive | –
29 | COc1cc(S(=O)(=O)O)c(C)cc1N=Nc1c(O)ccc2cc(S(=O)(=O)O)ccc12 | inactive | –
30 | C=C1CC[C@H](O)C/C1=C\C=C1/CCC[C@]2(C)[C@@H]([C@H](C)CCCC(C)C)CC[C@@H]12 | inactive | –
31 | CCC(=O)O[C@]1(C(=O)COC)[C@@H](C)C[C@H]2[C@@H]3CCC4=CC(=O)C=C[C@]4(C)C3(F)[C@@H](O)C[C@@]21C (stereo not given in full) | inactive | –
32 | COc1cccc(O)c1O | inactive | –
33 | Cc1cc(C)cc([N+](=O)[O-])c1 | inactive | –
34 | CCCCOc1ccc(C(=O)CCN2CCCCC2)cc1 | inactive | –
35 | C=CC(C)(O)CCCC(C)CCCC(C)CCCC(C)C (stereo not given) | inactive | –
36 | N[C@H]1CN(c2c(F)cc3c(=O)c(C(=O)O)cn(C4C[C@H]4F)c3c2Cl)CC12CC2 (stereo not given in full) | inactive | –
37 | COc1ncnc(NS(=O)(=O)c2ccc(N)cc2)c1OC | inactive | –
38 | C[C@H](CCC(=O)O)[C@H]1CC[C@H]2[C@@H]3[C@H](O)C[C@@H]4C[C@H](O)CC[C@]4(C)[C@H]3C[C@H](O)[C@]12C | inactive | –
39 | CCCCN(CCCC)C(=O)N(CCCC)CCCC | inactive | –
40 | CC[N+](CC)(CC)Cc1ccccc1 | inactive | –
